PubChem BioAssay (NCATS)
Calls of active or inactive are those of the source. Calls follow the shape of the full dose curve.

molecular target: Glucocorticoid receptor (Homo sapiens) (UniProt P04150); test: GR-EFC Redistribution (AID 451); conditions: CHO-K1 GR-EFC translocation, beta-gal luminescence, 2 h
In short: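 Translocation of GR-ED fusion to nuclear EA restores b-gal, read by luminescence after 1 h room-temperature detection. Engineered CHO-K1 biosensor cells, 1,000/well, exposed 2 h at 37 C to titrations up to 46 uM final.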
Potency is read from the fitted curve at half-maximal effect.

Chain of Glucocorticoid receptor (Homo sapiens) (P04150 whole entry, looked up, the tested form may be a part): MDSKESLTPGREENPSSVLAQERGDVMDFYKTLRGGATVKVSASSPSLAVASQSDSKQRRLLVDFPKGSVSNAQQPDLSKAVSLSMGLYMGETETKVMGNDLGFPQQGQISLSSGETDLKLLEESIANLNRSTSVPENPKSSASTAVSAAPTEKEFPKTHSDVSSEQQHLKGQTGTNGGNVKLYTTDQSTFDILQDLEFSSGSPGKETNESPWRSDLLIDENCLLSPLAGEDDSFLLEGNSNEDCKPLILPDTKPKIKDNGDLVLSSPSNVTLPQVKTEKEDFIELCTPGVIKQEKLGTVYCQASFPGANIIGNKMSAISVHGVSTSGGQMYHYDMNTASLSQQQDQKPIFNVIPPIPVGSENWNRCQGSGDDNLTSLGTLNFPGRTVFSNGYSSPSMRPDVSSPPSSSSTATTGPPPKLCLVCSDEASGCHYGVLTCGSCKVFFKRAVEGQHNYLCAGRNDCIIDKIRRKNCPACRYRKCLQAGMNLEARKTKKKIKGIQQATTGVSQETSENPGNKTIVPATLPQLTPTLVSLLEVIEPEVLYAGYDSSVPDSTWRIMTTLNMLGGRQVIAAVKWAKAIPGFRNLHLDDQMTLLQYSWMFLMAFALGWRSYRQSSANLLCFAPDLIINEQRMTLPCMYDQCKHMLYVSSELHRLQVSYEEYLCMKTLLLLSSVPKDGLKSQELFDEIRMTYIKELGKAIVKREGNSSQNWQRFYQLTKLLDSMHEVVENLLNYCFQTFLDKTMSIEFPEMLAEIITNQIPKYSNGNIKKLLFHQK

Potency, inactive:
CC(=O)NCCNc1nc(-c2cccc(NS(C)(=O)=O)c2)nc2ccccc12 > 46 µM
Cc1noc(C)c1-c1nccc(NCCN2CCOCC2)n1 > 46 µM
Cc1cnc(CNc2ccnc(-c3cccc(NS(C)(=O)=O)c3)n2)cn1 > 46 µM
COc1cccc(Cn2c(=O)c(-c3cccc(C#N)c3)nc3cnc(N4CCOCC4)nc32)c1 > 46 µM
CN(C)C(=O)c1ccc(-c2cncnc2-n2ccnc2)cc1 > 46 µM
COc1ccccc1-c1cc(NCc2cnc(C)cn2)ncn1 > 46 µM
CNc1nc(-c2cccc(C#N)c2)nc2ccccc12 > 46 µM
COc1ccc2[nH]cc(CCNc3nc(-c4ccc(N(C)C)cc4)nc4ccccc34)c2c1 > 46 µM
COCCNc1nc(-c2c(C)noc2C)nc2ccccc12 > 46 µM
CN(C)C(=O)c1ccc(-c2ccc3ncnc(N4CCOCC4)c3c2)cc1 > 46 µM
COc1ccccc1CNc1ccnc(-c2ccccc2Cl)n1 > 46 µM
COc1cccc(Cn2c(=O)c(-c3ccc(F)cc3)nc3cncnc32)c1 > 46 µM
Cc1noc(C)c1-c1nc(NC2CC2)c2ccccc2n1 > 46 µM
COc1cccc(Nc2ncc3ncc(=O)n(C[C@H]4CCCO4)c3n2)c1 > 46 µM
Cn1cc(-c2nc3cncnc3n(C3CC3)c2=O)c2ccccc21 > 46 µM
COc1ccc(-c2nc3cnc(OCc4ccccc4)nc3n(CCC#N)c2=O)cc1 > 46 µM
COc1ccc2[nH]cc(CCNc3ccnc(-c4ccc(N(C)C)cc4)n3)c2c1 > 46 µM
Cn1cc(-c2nc3cncnc3n(Cc3ccccc3Cl)c2=O)c2ccccc21 > 46 µM
COc1cccc(-c2cc(NCc3cnc(C)cn3)ncn2)c1 > 46 µM
CC(=O)NCCNc1nc(-c2ccccc2C)nc2ccccc12 > 46 µM
COc1ccc(Oc2ncc3nc(-c4ccc(F)cc4)c(=O)n(Cc4cccs4)c3n2)cc1 > 46 µM
COc1ccc2[nH]cc(CCNc3ncncc3-c3cccnc3)c2c1 > 46 µM
CS(=O)(=O)Nc1cccc(-c2cc(Nc3ccccc3)ncn2)c1 > 46 µM
COc1ccccc1CNc1cc(-c2ccccc2OC)ncn1 > 46 µM
CNc1nc(-c2ccc(C(=O)N(C)C)cc2)nc2ccccc12 > 46 µM
CN(C)C(=O)c1ccc(-c2nccc(-n3ccnc3)n2)cc1 > 46 µM
Cc1cnc(CNc2cc(-c3ccccc3Cl)ncn2)cn1 > 46 µM
CN(Cc1ccco1)c1cc(-c2cccc(C#N)c2)ncn1 > 46 µM
Cc1ccccc1-c1nc(N(C)C)c2ccccc2n1 > 46 µM
Cc1noc(C)c1-c1nccc(NCc2ccccc2)n1 > 46 µM
Cc1cnc(CNc2cc(-c3ccccc3C(F)(F)F)ncn2)cn1 > 46 µM
CN(C)C(=O)c1ccc(-c2ccc3ncnc(N4CCNCC4)c3c2)cc1 > 46 µM
COc1cccc(-c2cc(NCc3cccnc3)ncn2)c1 > 46 µM
COc1ccc2[nH]cc(CCNc3ccnc(-c4ccc5c(c4)OCO5)n3)c2c1 > 46 µM
COc1ccc(CNc2ncncc2-c2ccc(C(=O)N(C)C)cc2)c(OC)c1 > 46 µM
Cn1c(=O)c(-c2cc(F)cc(F)c2)nc2cncnc21 > 46 µM
COc1cccc(-c2cncnc2NCc2cnc(C)cn2)c1 > 46 µM
COc1ccccc1-c1nc(NCCN2CCOCC2)c2ccccc2n1 > 46 µM
Cc1cnc(CNc2cc(-c3cccnc3)ncn2)cn1 > 46 µM
Cc1cnc(CNc2cc(-c3ccccc3C)ncn2)cn1 > 46 µM
